Results filed as inconclusive are left out. A call without a number means that no potency is given here. Calls of active or inactive are those of the source. Calls follow the shape of the dose curve; as a rule, active = well fitted inhibition curve with a large enough effect; inconclusive = small, poorly fitted or top-dose-only effect; inactive = flat fitted curve, though single readings scatter.
The compounds below were run against Calcium and integrin-binding protein 1 (Homo sapiens) (UniProt Q99828) (assay: Primary qHTS for Identification of Calcium Integrin Binding Protein 1 (CIB1) Competitor (AID 1508620;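 also: GST tagged CIB1 binding a fluorescein labelled alphaIIb integrin peptide tracer; top concentration of the series differs between compounds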)). Details: CIB1-GST / FITC-alphaIIb peptide fluorescence polarization; series mostly up to 114 µM.
Chain of Calcium and integrin-binding protein 1 (Homo sapiens) (Q99828 whole entry, looked up): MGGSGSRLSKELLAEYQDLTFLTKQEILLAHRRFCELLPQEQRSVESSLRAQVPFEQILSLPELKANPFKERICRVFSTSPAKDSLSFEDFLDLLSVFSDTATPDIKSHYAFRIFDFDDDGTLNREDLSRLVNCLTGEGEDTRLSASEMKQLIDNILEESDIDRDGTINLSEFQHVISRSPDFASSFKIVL
Summary of the method: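 CIB1-GST (1 uM final) and compound incubated 15 min at room temperature before adding FITC-alphaIIb peptide tracer (100 nM final). Competition for binding read by fluorescence polarization (ex 480, em 540) after another 15 min at room temperature.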
In the case of `CCN1C[C@]2(OC(=O)c3ccccc3NC(C)=O)CC[C@H](OC)[C@@]34[C@@H]2C[C@@H]([C@@H]13)[C@@]1(O)C[C@H](OC)[C@H]2C[C@@H]4[C@]1(O)[C@H]2OC`, the Potency is reported as “inactive”. In the case of `COC(=O)[C@@]12C(=O)C(C)C(=O)[C@]1(C)C(C)=C[C@H]1[C@]3(C=O)CC[C@H](OC(C)=O)C(C)(C)[C@H]3CC[C@@]12C` (stereo partly drawn), the Potency is reported as “inactive”. For `C[C@]12CC[C@@H](O)C[C@H]1CC[C@@H]1[C@@H]2CC[C@]2(C)C(=O)CC[C@@H]12`, the Potency was “inactive”. With `Oc1ccc2c3c1O[C@H]1[C@H](N(CCCl)CCCl)CC[C@@]4(O)[C@@H](C2)N(CC2CC2)CC[C@]314` the Potency was “inactive”. For `COc1c(C(C)C)cc2c(c1O)[C@@]1(C(=O)O)CCCC(C)(C)C1CC2` (stereo partly drawn), the Potency was “inactive”. For `COc1cc(C(=O)O[C@H]2[C@@H]3C=CO[C@@H](O[C@@H]4O[C@H](CO)[C@@H](O)[C@H](O)[C@H]4O)[C@@H]3[C@@]3(CO)O[C@@H]23)ccc1O`, the Potency was “inactive”. With `COC1CC(O[C@H]2CC[C@@]3(C)C(=CCC4C3C(O)[C@@H](O)[C@]3(C)[C@@H](C(C)=O)CC[C@]43O)C2)OC(C)C1OC1CC(OC)C(OC2OC(C)C(O)C(O)C2O)C(C)O1` (stereo partly drawn) the Potency was “inactive”. With `CCCN1CCO[C@H]2c3cc(O)ccc3OC[C@@H]21` the Potency was “inactive”. For `Cn1ncnc1COc1nn2c(-c3c(F)cccc3F)nnc2cc1C1CCC1`, the Potency was “inactive”. With `C[C@]12CC[C@H]3[C@@H]([C@H](O)CC4=CC(=O)CC[C@@]43C)[C@@H]1CC[C@@H]2O` the Potency was “inactive”. In the case of `C[C@H]1O[C@@H](O[C@H]2C[C@@H](O)[C@]3(CO)C4C(CC[C@]3(O)C2)[C@@]2(O)CC[C@H](C3=CC(=O)OC3)[C@@]2(C)C[C@H]4O)[C@@H](O)[C@@H](O)[C@H]1O` (stereo partly drawn), the Potency is reported as “inactive”. In the case of `C=C(C)[C@H]1O[C@H]2CC[C@@]3(C)[C@@](O)(CC[C@H]4[C@@H]5OC(C)(C)[C@H]6C[C@@H]7C(=C)Cc8c(Cl)cc9[nH]c(c5c9c8[C@@]76O)[C@@]43C)[C@]23O[C@@H]3[C@H]1O`, the Potency is reported as “inactive”. For `O=C(N1CCOCC1)N1CCN(c2ccc(Cl)cc2)CC1`, the Potency was “inactive”. For `COC1CC(=O)C23C(=O)NC(CC(C)C)C2C(C)=C(C)C(OO)C3/C=C(\C)CCC(O)C1O` (stereo not drawn), the Potency was “inactive”. In the case of `COC1CC(O[C@H]2CC[C@]3(C=O)C4CC[C@]5(C)[C@@H](C6=CC(=O)OC6)CC[C@]5(O)[C@@H]4CC[C@]3(O)C2)OC(C)C1O[C@@H]1O[C@H](CO)[C@@H](O)[C@H](O)[C@H]1O` (stereo partly drawn), the Potency is reported as “inactive”. `C1=C2CCCN[C@H]2[C@@H]2C[C@H]1[C@H]1CCCCN1C2` was tested, and the Potency was “inactive”. With `CCc1[nH]c2ccc(OC)cc2c1CCN(C)C` the Potency was “inactive”. In the case of `COC(=O)C1(C)CCC(=O)C2(C)c3c(O)cc(C(C)C)cc3C(O)C(OC(C)=O)C12` (stereo not drawn), the Potency is reported as “inactive”. In the case of `CC(C)[C@@H](CN1CC[C@@](C)(c2cccc(O)c2)[C@@H](C)C1)NC(=O)[C@H]1Cc2ccc(O)cc2CN1`, the Potency is reported as “inactive”. For `CCN1C[C@]2(COC(=O)c3ccccc3N3C(=O)C[C@H](C)C3=O)CC[C@H](OC)[C@@]34[C@@H]5C[C@H]6[C@H](OC)[C@@H]5[C@](O)(C[C@@H]6OC)[C@](O)([C@@H](OC)[C@H]23)[C@@H]14`, the Potency was “inactive”. In the case of `CCCCCCn1c(=O)c(C(=O)Nc2ccc(C(=O)OCCC)cc2)c(O)c2ccccc21`, the Potency is reported as “inactive”. `CCc1c(C(=O)C(N)=O)c2c(OCC(=O)OC)cccc2n1Cc1ccccc1` was tested, and the Potency was “inactive”. With `CC(=O)OC1CC(O)C2(C)C(CC(OC(C)=O)C3(C)C2CCC2(C)C(c4ccoc4)C(=O)C4OC423)C1(C)C` (stereo not drawn) the Potency was “inactive”. In the case of `CC(C)(O)[C@H]1O[C@H]2CC[C@@]3(C)[C@@](O)(CC[C@H]4Cc5c([nH]c6ccccc56)[C@@]43C)C2=CC1=O`, the Potency is reported as “inactive”. For `CN1C(=O)c2ccccc2NC(=O)C1Cc1ccccc1` (stereo not drawn), the Potency was “inactive”. For `COCC1OC(=O)c2coc3c2C1(C)C1=C(C3=O)C2CCC(=O)C2(C)CC1O` (stereo not drawn), the Potency was “inactive”. `CN[C@H]1[C@H](O)[C@H](O[C@@H]2[C@@H](O)[C@H](O[C@H]3O[C@H]([C@H](C)O)[C@@H](O)[C@H](O)[C@H]3N)[C@@H](N)C[C@H]2N)OC[C@@]1(C)O` was tested, and the Potency was “inactive”. `CN(C(=O)Cc1ccccc1)C(CN1CCCC1)c1ccccc1` (stereo not drawn) was tested, and the Potency was “inactive”. `Cc1cc(C(=O)CN2CCCC2)c(C)n1-c1ccc(F)cc1` was tested, and the Potency was “inactive”. `CO[C@@H]1[C@H](O)[C@@H](O[C@@H]2C[C@H]3CC[C@@H]4C(CC[C@]5(C)[C@@H](C6=CC(=O)OC6)CC[C@]45O)[C@@]3(C)[C@H](O)C2)O[C@H](C)[C@@H]1O[C@@H]1O[C@H](CO)[C@@H](O)[C@H](O)[C@H]1O` (stereo partly drawn) was tested, and the Potency was “inactive”. `COc1cc(CCNCc2ccccc2O)c(OC)cc1C#N` was tested, and the Potency was “inactive”. For `C[C@@](O)(COc1ccc(C#N)cc1)C(=O)Nc1ccc(C#N)c(C(F)(F)F)c1`, the Potency was “inactive”. `CN1C(=O)c2ccccc2NC(=O)[C@]12O[C@@H]2c1ccccc1` was tested, and the Potency was “inactive”.

— PubChem BioAssay (NCATS)
